# Laboratory results: PubChem BioAssay
# Values without a mark were called inactive. The list shows a part of the results. Active and inactive are the calls of the source. Rule as the data show it, unless noted: active = activation above about 20%; inactive = the rest.
# What was measured:
# [1] = target: Galanin receptor type 2 (Homo sapiens) (UniProt O43603); assay: GALR2 antagonists, retest of hits, confirmation, cell-based (AID 866; in the data active = inhibition above about 27%;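 also: cells stimulated with galanin at about its EC80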); conditions: GALR2-expressing cells, antagonist mode, at 4 µM, hits give high values
# [2] = inhibitors of NFAT-driven beta-lactamase reporter, confirmation, counter-screen for GALR2 antagonist project, CHO NFAT-bla cells, FRET readout (AID 867;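 active = inhibition above the mean inhibition across tested compounds plus 3 SD, cut at about 27% in these data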;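 also: 0% = 500 nM thapsigargin stimulated wells and 100% = unstimulated BSA only wells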); conditions: thapsigargin-stimulated, at 4.2 µM, hits give high values
# [3] = target: Sphingosine 1-phosphate receptor 4 (Homo sapiens) (UniProt O95977); assay: S1P4 receptor antagonists, human, confirmation, cell-based (AID 1524; in the data active = inhibition above about 30%); conditions: S1P4-expressing cell line, antagonist mode, reporter read-out; at 4.98 µM; hits give high values
# Sphingosine 1-phosphate receptor 4 (Homo sapiens), sequence (O95977 whole entry, looked up): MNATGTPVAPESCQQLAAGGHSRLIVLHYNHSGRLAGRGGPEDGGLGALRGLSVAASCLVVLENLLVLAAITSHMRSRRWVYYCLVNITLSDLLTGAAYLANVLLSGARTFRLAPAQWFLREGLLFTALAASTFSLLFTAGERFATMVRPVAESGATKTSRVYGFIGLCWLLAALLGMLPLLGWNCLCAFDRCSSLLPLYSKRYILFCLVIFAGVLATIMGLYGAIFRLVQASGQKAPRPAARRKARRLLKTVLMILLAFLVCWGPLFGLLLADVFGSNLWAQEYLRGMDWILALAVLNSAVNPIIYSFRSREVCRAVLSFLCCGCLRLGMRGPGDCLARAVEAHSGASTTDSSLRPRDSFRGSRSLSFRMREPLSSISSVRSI
# [4] = target: Neuropeptide Y receptor type 2 (Homo sapiens) (UniProt P49146); assay: NPY-Y2 potentiators or agonists, confirmation, cell-based (AID 1539; in the data active = activation above about 33%); conditions: cell-based NPY-Y2 potentiator/agonist assay; at 3.6 µM; hits give high values
# Neuropeptide Y receptor type 2 (Homo sapiens), sequence (P49146 whole entry, looked up): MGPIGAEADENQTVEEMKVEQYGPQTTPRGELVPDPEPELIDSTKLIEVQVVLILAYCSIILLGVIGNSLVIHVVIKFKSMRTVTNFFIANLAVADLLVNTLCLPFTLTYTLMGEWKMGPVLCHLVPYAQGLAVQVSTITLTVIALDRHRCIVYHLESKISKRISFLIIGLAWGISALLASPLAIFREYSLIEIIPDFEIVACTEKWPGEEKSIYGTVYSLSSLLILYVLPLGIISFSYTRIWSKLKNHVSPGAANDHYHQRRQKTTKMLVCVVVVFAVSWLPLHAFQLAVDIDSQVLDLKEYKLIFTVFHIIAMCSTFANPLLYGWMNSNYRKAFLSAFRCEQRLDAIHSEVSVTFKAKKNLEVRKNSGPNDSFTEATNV
# [5] = target: Sphingosine 1-phosphate receptor 1 (Homo sapiens) (UniProt P21453); assay: S1P1 receptor antagonists, human, counter-screen for S1P4 antagonist project, cell-based (AID 1564; in the data active = inhibition above about 40%;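 also: receptor stimulated with S1P near its EC80; 0% = agonist stimulated wells and 100% = vehicle only wells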); conditions: cell-based S1P1 antagonist counterscreen, at 4.98 µM, hits give high values
# Sphingosine 1-phosphate receptor 1 (Homo sapiens), sequence (P21453 whole entry, looked up): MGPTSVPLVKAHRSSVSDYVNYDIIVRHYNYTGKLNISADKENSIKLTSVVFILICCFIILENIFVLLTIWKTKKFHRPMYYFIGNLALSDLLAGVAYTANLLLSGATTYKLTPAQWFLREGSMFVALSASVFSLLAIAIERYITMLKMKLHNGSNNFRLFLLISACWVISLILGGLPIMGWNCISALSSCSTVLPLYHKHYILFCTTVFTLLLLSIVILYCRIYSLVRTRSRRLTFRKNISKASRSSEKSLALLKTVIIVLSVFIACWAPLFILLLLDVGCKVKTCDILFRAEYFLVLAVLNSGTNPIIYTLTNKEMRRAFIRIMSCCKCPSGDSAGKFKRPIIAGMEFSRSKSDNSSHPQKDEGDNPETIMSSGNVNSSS
# [6] = target: Neuropeptide Y receptor type 1 (Homo sapiens) (UniProt P25929); assay: NPY-Y1 potentiators or agonists, counter-screen for NPY-Y2 potentiator project, cell-based, fluorescence (AID 1651; in the data active = activation above about 45%;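 also: cells stimulated with submaximal NPY then isoproterenol with phosphodiesterase inhibitor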); conditions: Y1 HEK293-CNG cells, membrane potential fluorescence; at 3.6 µM; hits give high values
# Neuropeptide Y receptor type 1 (Homo sapiens), sequence (P25929 whole entry, looked up): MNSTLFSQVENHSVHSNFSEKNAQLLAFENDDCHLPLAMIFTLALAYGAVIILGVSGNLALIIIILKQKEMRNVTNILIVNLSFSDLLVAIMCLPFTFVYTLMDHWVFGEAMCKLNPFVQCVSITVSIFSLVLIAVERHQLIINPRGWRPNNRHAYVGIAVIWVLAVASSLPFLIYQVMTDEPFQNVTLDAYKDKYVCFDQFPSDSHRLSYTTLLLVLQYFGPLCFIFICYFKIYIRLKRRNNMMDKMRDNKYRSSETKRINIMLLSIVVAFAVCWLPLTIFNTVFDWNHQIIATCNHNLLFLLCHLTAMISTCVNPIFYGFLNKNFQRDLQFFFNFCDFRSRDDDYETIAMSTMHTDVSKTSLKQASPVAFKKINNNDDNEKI
# [7] = target: Neuropeptide Y receptor type 1 (Homo sapiens) (UniProt P25929); assay: NPY-Y1 direct agonists, selectivity assay for NPY-Y2 potentiator project, cell-based, fluorescence (AID 1702;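 active = activation above the mean of DMSO-only control wells plus 3 SD, cut at about 18% in these data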;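 also: cells stimulated with 1 µM isoproterenol plus the PDE inhibitor Ro 20-1724; 0% = isoproterenol with DMSO and no NPY and 100% = 40 nM NPY; Y1 agonists lower the membrane potential dye signal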); conditions: HEK293 Y1-CNGC, membrane potential fluorescence, agonism; at 3.6 µM; hits give high values
# [8] = CNGC cAMP sensor activity inhibitors, counter-screen for NPY-Y2 potentiator project, cell-based, HEK293-CNG parental, membrane potential fluorescence (AID 1703;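 active = inhibition above the control-well mean plus 3 SD of those wells, cut at about 22% in these data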;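 also: 0% = DMSO with isoproterenol and 100% = DMSO without isoproterenol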); conditions: isoproterenol cAMP, at 3.6 µM, hits give high values
# [9] = target: Neuropeptide Y receptor type 2 (Homo sapiens) (UniProt P49146); assay: NPY-Y2 direct agonists, counter-screen for NPY-Y2 potentiator project, cell-based, fluorescence (AID 1710;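 active = activation above the mean of solvent-only control wells plus 3 SD, cut at about 10% in these data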;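 also: cells stimulated by isoproterenol with no NPY added so direct agonism is tested; 0% = DMSO with isoproterenol alone and 100% = NPY at EC100 plus isoproterenol; agonism lowers probe fluorescence through less cAMP and CNG channel opening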); conditions: HEK293 Y2/CNGC cells, membrane potential fluorescence, agonist mode; at 3.6 µM; hits give high values
# [10] = KLF5 expression inhibitors, confirmation, DLD-1 cells, luminescence (AID 1834;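 active = inhibition above a set limit taken from the earlier primary screen, cut at about 63% in these data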;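 also: 0% = DMSO wells and 100% = LY294002 at 200 µM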); conditions: DLD-1 KLF5 promoter firefly luciferase reporter, at 4 µM, hits give high values
# [11] = cytotoxicity in rat IEC-6 cells, cytotoxicity control for KLF5 inhibitor project, cell-based, luminescence, triplicate (AID 1905; in the data active = inhibition above about 23%;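 also: cells exposed to compounds for 48 hours before viability read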); conditions: IEC-6 rat intestinal cells, viability luminescence; at 4 µM; hits give high values
# [12] = target: Oxytocin receptor (Homo sapiens) (UniProt P30559); assay: human OXTR agonists, confirmation, fluorescence, CHO-OTR cells, triplicate (AID 434963;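 active = mean activation above about 20% derived from the earlier single-dose screen, limit read from the data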;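 also: peak over minimum fluorescence ratio per well during a 100 second FLIPR read; 0% = DMSO alone and 100% = oxytocin high control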); conditions: Fluo-8 calcium fluorescence, agonist, at 3 µM, hits give high values
# Oxytocin receptor (Homo sapiens), sequence (P30559 whole entry, looked up): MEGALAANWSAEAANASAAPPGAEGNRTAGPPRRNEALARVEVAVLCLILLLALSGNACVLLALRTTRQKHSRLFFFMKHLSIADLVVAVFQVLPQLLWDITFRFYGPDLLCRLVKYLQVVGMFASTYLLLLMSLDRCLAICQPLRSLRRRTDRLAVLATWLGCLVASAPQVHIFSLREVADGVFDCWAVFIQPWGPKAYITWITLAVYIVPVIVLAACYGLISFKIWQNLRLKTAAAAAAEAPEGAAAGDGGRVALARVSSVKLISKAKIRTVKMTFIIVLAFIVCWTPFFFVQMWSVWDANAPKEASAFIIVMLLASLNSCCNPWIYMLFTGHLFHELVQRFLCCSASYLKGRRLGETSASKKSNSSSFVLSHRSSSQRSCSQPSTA
# [13] = target: Vasopressin V1a receptor (Homo sapiens) (UniProt P37288); assay: V1a receptor agonists, calcium signal, counter-screen for OXTR agonist project, triplicate, fluorescence, CHO-V1R cells (AID 434991;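 active = mean activation over triplicate exceeds the hit threshold set in the earlier primary screen, cut at about 20% in these data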;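 also: peak over basal fluorescence ratio within a 100 second read; 0% = DMSO alone and 100% = 3 nM vasopressin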); conditions: Fluo-8 calcium fluorescence, at 3 µM, hits give high values
# [14] = target: Nuclear receptor coactivator 3 (Homo sapiens) (UniProt Q9Y6Q9); assay: SRC3 coactivator transcriptional activity inhibitors, confirmation, cell-based, luminescence, quadruplicate (AID 588792;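 active = mean inhibition over 43.08%, the solvent-only control mean plus 3 SD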;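 also: 0% = DMSO treated cells and 100% = gossypol at 36 µM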); conditions: HEK293 GAL4-SRC3 luciferase reporter, at 3.6 µM, hits give high values
# Nuclear receptor coactivator 3 (Homo sapiens), sequence (Q9Y6Q9 whole entry, looked up, the tested form may be a part): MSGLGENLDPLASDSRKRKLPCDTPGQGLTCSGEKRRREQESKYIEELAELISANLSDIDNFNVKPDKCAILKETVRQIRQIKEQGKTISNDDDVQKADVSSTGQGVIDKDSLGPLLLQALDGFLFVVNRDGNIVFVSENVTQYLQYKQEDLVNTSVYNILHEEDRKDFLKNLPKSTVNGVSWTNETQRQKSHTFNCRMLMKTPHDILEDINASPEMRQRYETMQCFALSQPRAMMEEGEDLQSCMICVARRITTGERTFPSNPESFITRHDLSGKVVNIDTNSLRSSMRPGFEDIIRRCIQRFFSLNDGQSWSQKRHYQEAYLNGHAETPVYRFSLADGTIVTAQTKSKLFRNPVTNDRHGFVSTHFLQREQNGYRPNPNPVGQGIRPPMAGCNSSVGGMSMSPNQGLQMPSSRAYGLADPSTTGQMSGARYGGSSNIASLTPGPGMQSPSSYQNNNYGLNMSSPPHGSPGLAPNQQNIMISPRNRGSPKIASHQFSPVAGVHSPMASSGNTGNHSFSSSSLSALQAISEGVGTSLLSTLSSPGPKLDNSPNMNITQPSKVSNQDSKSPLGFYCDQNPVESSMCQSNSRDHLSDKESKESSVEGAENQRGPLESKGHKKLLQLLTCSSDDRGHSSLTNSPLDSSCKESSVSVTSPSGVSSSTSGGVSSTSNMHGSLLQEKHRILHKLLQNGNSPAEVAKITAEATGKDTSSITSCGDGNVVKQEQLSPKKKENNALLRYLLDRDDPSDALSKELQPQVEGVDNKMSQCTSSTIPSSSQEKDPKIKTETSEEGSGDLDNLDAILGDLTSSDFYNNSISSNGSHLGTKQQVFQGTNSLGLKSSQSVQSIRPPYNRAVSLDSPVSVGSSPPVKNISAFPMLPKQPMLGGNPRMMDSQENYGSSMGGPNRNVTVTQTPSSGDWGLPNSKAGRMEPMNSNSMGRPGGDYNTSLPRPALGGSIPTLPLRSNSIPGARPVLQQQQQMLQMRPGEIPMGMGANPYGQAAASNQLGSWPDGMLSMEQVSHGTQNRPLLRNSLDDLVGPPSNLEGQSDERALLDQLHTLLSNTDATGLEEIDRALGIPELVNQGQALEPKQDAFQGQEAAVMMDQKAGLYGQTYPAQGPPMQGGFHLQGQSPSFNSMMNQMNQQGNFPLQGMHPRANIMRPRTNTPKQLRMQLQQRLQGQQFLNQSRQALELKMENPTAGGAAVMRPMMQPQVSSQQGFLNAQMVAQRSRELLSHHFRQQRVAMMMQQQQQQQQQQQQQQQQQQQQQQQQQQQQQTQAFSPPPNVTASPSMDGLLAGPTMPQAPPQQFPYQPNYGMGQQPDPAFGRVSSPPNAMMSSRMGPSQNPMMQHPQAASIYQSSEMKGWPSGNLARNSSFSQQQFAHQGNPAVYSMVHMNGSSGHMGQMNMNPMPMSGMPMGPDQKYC
# [15] = tested on: transactivating tegument protein VP16 (Human herpesvirus 1), Gal4-VP16 luciferase reporter; assay: VP16 transactivation inhibitors, counter-screen for SRC3 inhibitor project, cell-based, luminescence, high throughput (AID 588794; in the data active = inhibition above about 30%); conditions: mammalian cells, VP16-driven luciferase reporter luminescence; at 3.6 µM; hits give high values
# [16] = target: Nuclear receptor coactivator 1 (Homo sapiens) (UniProt Q15788); assay: SRC1 coactivator transcriptional activity inhibitors, confirmation, cell-based, luminescence, quadruplicate (AID 588820;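 active = mean inhibition above 46.68%, the untreated control wells mean plus 3 SD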;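 also: 0% = DMSO wells and 100% = gossypol 36 µM treated wells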); conditions: HEK293 GAL4-SRC1 luciferase reporter, at 3.6 µM, hits give high values
# [17] = VP16 transactivation inhibitors, counter-screen for SRC1 inhibitor project, cell-based, luminescence, high throughput (AID 588824; in the data active = inhibition above about 25%); conditions: cell-based VP16 transactivation luciferase luminescence; at 3.6 µM; hits give high values
# [18] = target: Photoreceptor-specific nuclear receptor (Homo sapiens) (UniProt Q9Y5X4); assay: NR2E3 agonist confirmation in cells, cell-based, luminescence, CHO-S two-hybrid (AID 624378;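 active = average inhibition above a cutoff equal to the mean inhibition of all tested compounds plus one SD, cut at about 70% in these data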;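 also: 0% = DMSO in NR2E3 cells and 100% = DMSO in cells lacking NR2E3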); conditions: CHO-S mammalian two-hybrid NR2E3-NCOR, luciferase luminescence; at 3.98 µM; hits give high values
# Photoreceptor-specific nuclear receptor (Homo sapiens), sequence (Q9Y5X4 whole entry, looked up, the tested form may be a part): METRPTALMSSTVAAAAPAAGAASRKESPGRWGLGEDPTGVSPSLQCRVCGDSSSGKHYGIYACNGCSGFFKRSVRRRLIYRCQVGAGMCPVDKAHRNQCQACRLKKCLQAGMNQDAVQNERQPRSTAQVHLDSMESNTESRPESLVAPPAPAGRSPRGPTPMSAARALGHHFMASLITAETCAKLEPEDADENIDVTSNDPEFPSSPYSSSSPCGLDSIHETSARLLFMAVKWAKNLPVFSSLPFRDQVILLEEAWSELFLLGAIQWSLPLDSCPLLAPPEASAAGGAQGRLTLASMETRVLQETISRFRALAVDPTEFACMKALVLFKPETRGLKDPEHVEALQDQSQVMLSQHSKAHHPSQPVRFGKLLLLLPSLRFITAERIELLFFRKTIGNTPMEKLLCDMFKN
# [19] = GAL4-VP16 reporter modulators, confirmation, counter-screen for NR2E3 agonist project, cell-based, luminescence, CHO-S, high throughput (AID 624379;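 active = mean inhibition above a cutoff equal to the average over all tested compounds plus one standard deviation, cut at about 70% in these data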;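 also: 0% = DMSO with VP16-transfected cells and 100% = DMSO with cells lacking VP16; higher means less reporter light so more repression of VP16 activity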); conditions: CHO-S GAL4-VP16 luciferase reporter, at 3.98 µM, hits give high values
# [20] = StAR promoter reporter inhibitors, counter-screen for LRH-1 inverse agonist project, cell-based, luminescence, high throughput (AID 651611; in the data active = inhibition above about 28%); conditions: StAR promoter luciferase reporter counterscreen, at 3.6 µM, hits give high values
# [21] = target: Nuclear receptor subfamily 5 group A member 2 (Homo sapiens) (UniProt O00482); assay: LRH-1 (NR5A2) inverse agonists, retest, confirmation, cell-based, luminescence (AID 651613; in the data active = inhibition above about 42%;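 also: HEK293T cells co-transfected with LRH-1 and StAR promoter luciferase reporter; 0% = vehicle wells and 100% = parental cells lacking receptor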); conditions: cell-based LRH-1 luciferase reporter, inverse agonism; at 3.6 µM; hits give high values
# [22] = target: Steroidogenic factor 1 (Homo sapiens) (UniProt Q13285); assay: SF1 (NR5A1) inverse agonists, counter-screen for LRH-1 inverse agonist project, cell-based, luminescence, high throughput (AID 651614; in the data active = inhibition above about 44%;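 also: cells cotransfected with StAR promoter reporter and SF1 expression vector; 0% = vehicle on cells with receptor and 100% = vehicle on cells lacking receptor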); conditions: cell-based SF1 luciferase reporter, at 3.6 µM, hits give high values
# [23] = VP16 transactivation reporter inhibitors, counter-screen for LRH-1 inverse agonist project, cell-based, luminescence, high throughput (AID 651615; in the data active = inhibition above about 33%); conditions: Gal4-VP16 luciferase reporter cells, at 3.6 µM, hits give high values
# [24] = growth loss of phage-infected RecBCD+ E. coli, confirmation, RecBCD inhibitor project, absorbance, E. coli V66, T4 gene 2 phage (AID 651982;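 active = mean inhibition over triplicates exceeding the hit threshold derived in the original primary screen, cut at about 11% in these data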); conditions: E. coli V66 + T4 2- phage, growth OD; at 11.9 µM; hits give high values
# [25] = E. coli viability inhibition, counter-screen for RecBCD inhibitor project, absorbance, high throughput (AID 651983; in the data active = inhibition above about 20%;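 also: E. coli strain V66 grown with compound alone and no phage infection; 0% = bacteria with DMSO vehicle only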); conditions: absorbance (OD) growth, at 11.9 µM, hits give high values
# [26] = growth loss of phage-infected AddAB-carrying E. coli, confirmation, counter-screen for RecBCD inhibitor project, absorbance, E. coli V3065, T4 phage (AID 651984;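 active = mean inhibition above the solvent-only control wells' mean plus 3 SD, cut at about 22% in these data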;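 also: higher means less bacterial growth from phage killing when AddAB is blocked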); conditions: E. coli expressing H. pylori AddAB + T4 phage, OD growth; at 11.9 µM; hits give high values; gene 2 mutant T4, recBCD-deleted host
# [27] = Gal4-VP16 luciferase reporter inhibitors, counter-screen for COUP-TFII antagonist project, cell-based, luminescence, HEK293 (AID 687007; in the data active = inhibition above about 13%); conditions: at 8.5 µM, hits give high values
# [28] = target: COUP transcription factor 2 (Homo sapiens) (UniProt P24468); assay: NR2F2 transcriptional activity inhibitors, confirmation, cell-based, luciferase reporter, HEK293, triplicate (AID 687008;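 active = mean inhibition over three repeats above a set limit taken from the earlier primary screen, cut at about 38% in these data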;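 also: 100% = cells given the luciferase reporter alone without the COUP-TF2 vector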); conditions: HEK293 NGFI-A luciferase reporter, luminescence; at 8.5 µM; hits give high values
# [29] = target: Peroxisome proliferator-activated receptor gamma (Homo sapiens) (UniProt P37231); assay: agonists of PPARgamma SRC-2 coactivator recruitment, confirmation, biochemical, HTS (AID 1297; in the data active = activation above about 22%;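 also: 0% = vehicle alone and 100% = reference agonist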); conditions: biochemical SRC-2 recruitment by PPARgamma; at 8 µM; hits give high values
# Peroxisome proliferator-activated receptor gamma (Homo sapiens), sequence (P37231 whole entry, looked up): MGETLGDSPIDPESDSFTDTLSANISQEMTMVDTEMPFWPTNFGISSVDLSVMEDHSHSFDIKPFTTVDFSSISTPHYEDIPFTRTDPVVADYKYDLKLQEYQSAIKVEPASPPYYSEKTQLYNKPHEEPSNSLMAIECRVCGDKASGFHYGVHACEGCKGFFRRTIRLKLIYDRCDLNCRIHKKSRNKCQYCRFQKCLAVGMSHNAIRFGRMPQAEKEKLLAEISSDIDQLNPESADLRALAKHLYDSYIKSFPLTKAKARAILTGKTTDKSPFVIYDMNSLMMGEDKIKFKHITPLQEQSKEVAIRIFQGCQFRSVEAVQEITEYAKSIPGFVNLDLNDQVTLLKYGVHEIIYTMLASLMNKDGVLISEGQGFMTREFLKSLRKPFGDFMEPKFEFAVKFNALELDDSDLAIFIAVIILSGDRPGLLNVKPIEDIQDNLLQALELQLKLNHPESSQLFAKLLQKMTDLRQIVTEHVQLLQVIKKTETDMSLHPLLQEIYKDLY
# [30] = target: Peroxisome proliferator-activated receptor gamma (Homo sapiens) (UniProt P37231); assay: PPARgamma agonists recruiting SRC-1 coactivator, confirmation, biochemical (AID 1300); conditions: PPARgamma–SRC-1 coactivator recruitment biochemical assay; at 8 µM; hits give high values;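 also: 0% = vehicle wells and 100% = reference agonist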
# [31] = target: Peroxisome proliferator-activated receptor gamma (Homo sapiens) + Nuclear receptor coactivator 3 (Homo sapiens) (UniProt P37231+Q9Y6Q9); assay: PPARgamma-driven SRC-3 coactivator recruitment agonists, confirmation, biochemical (AID 1301; in the data active = activation above about 24%;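 also: 0% = vehicle wells and 100% = reference agonist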); conditions: biochemical PPARgamma-SRC-3 coactivator recruitment, agonist mode; at 8 µM; hits give high values
# Peroxisome proliferator-activated receptor gamma (Homo sapiens) + Nuclear receptor coactivator 3 (Homo sapiens), sequence (P37231 whole entry, looked up): as above
# Peroxisome proliferator-activated receptor gamma (Homo sapiens) + Nuclear receptor coactivator 3 (Homo sapiens), sequence (Q9Y6Q9 whole entry, looked up): as the sequence (Q9Y6Q9 whole entry, looked up, the tested form may be a part) above
# [32] = target: Photoreceptor-specific nuclear receptor (Homo sapiens) (UniProt Q9Y5X4); assay: NR2E3 agonists, confirmation, biochemical, TR-FRET (AID 2379); conditions: cell-free NR2E3 corepressor release, 5 h, at 3.98 µM, hits give high values
# [33] = target: Peroxisome proliferator-activated receptor gamma (Homo sapiens) + Nuclear receptor corepressor 2 (Homo sapiens) (UniProt P37231+Q9Y618); assay: agonists of PPARg-NCOR2 corepressor interaction, counter-screen for NR2E3 agonist project, biochemical, TR-FRET (AID 504787; in the data active = inhibition above about 20%;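 also: 0% = DMSO vehicle and 100% = wells without protein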); conditions: TR-FRET PPARg-NCOR2 coregulator interaction, at 3.98 µM, hits give high values
smiles,measurement,setting,value
O=C(NC(Nc1nc2ccc([N+](=O)[O-])cc2s1)(C(F)(F)F)C(F)(F)F)c1ccccc1,inhibition,[1],99.4% (active)
same,inhibition,[2],69.4% (active)
same,inhibition,[3],64.5% (active)
same,activation,[4],30.6%
same,inhibition,[5],26.4%
same,activation,[6],-2.54%
same,activation,[7],-9.19%
same,inhibition,[8],-2.45%
same,activation,[9],22.1% (active)
same,inhibition,[10],83.7% (active)
same,inhibition,[11],90.4% (active)
same,activation,[12],13%
same,activation,[13],8.96%
same,inhibition,[14],69.1% (active)
same,inhibition,[15],84.5% (active)
same,inhibition,[16],38.7%
same,inhibition,[17],84.3% (active)
same,inhibition,[18],98.5% (active)
same,inhibition,[19],93.3% (active)
same,inhibition,[20],82.9% (active)
same,inhibition,[21],105% (active)
same,inhibition,[22],93.3% (active)
same,inhibition,[23],86.8% (active)
same,inhibition,[24],8%
same,inhibition,[25],10.7%
same,inhibition,[26],11.3%
same,inhibition,[27],6.94%
same,inhibition,[28],65.9% (active)
CC(=O)c1sc2nc(SCC(=O)N3CCCCC3)[nH]c(=O)c2c1C,activation,[29],27.4% (active)
same,activation,[30],20.8% (active)
same,activation,[31],18.3%
same,activation (reported as inhibition),[32],17.4%
same,inhibition,[33],21.1% (active)
CCOC(=O)C1CCN(C(=O)CSc2cc(=O)n(C)c3ccccc23)CC1,activation,[29],38.9% (active)
same,activation,[30],22.9% (active)
same,activation,[31],24.4% (active)
OCC1(CCc2ccccc2)CCN(Cc2ccc3nsnc3c2)CC1,activation,[29],32.8% (active)
same,activation,[30],26.3% (active)
same,activation,[31],22.9%
Cn1c(=O)cc(SCC(=O)N2CCCC2)c2cc(Cl)ccc21,activation,[29],60.1% (active)
same,activation,[30],41.1% (active)
same,activation,[31],42% (active)
Cc1ccccc1-c1n[nH]c(=S)n1/N=C/c1ccc(-c2ccccc2Br)o1,activation,[29],33.5% (active)
same,activation,[30],28.2% (active)
same,activation,[31],22.5%
O=C(/C=C/c1ccc(Cl)cc1Cl)c1cccnc1,inhibition,[3],43.4% (active)
same,inhibition,[5],23.6%
Cc1cc(C)c2cc(CN(Cc3cccs3)Cc3nnnn3CC3CCCO3)c(=O)[nH]c2c1 (stereo not drawn),activation,[29],9.95%
same,activation,[30],11.9%
same,activation,[31],15%
O=C(Oc1ccccc1)Oc1ccc2c(c1)oc(=O)c1ccccc12,activation,[29],27.9% (active)
same,activation,[30],16.1%
same,activation,[31],19.9%
same,activation (reported as inhibition),[32],1.72%
same,inhibition,[33],6.42%
COc1ccc(-c2csc(NC3OC(=O)c4ccccc43)n2)cc1 (stereo not drawn),inhibition,[3],19.3%
same,inhibition,[5],-6.85%
CCn1c(SCC(=O)Nc2cccc(F)c2)nnc1-c1cc2cc(Br)ccc2o1,activation,[29],18%
same,activation,[30],15%
same,activation,[31],14.3%
CCn1c(=O)cc(SCC(=O)NCc2ccc3c(c2)OCO3)c2ccccc21,activation,[29],22.7% (active)
same,activation,[30],15.8%
same,activation,[31],18.1%
